From PubChem BioAssay AID1159580 (chemical genetic matrix, 2015)
Hit rate of the full screen: of about 5,500 compounds, about 2,000 (36%) were called active. Roughly 18% stayed inconclusive and do not appear here. Rule as the data show it: active = normalized growth mostly below about 0.91 (no sharp cut-off); inconclusive = no clear call, values can overlap the other calls; inactive = mostly above about 0.92. This is one part of the list.

Experiment: chemical genetic growth profiling, strain panel (AID 1159580);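 also: tested at 20 µM; growth read once vehicle control cultures reached saturation at 30 °C; 1 = growth at the plate median or of vehicle wells; lower values mean less growth of the strain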
Conditions: S. cerevisiae deletion strains, growth OD

Measured: normalized growth

CCCCCN=C(N)N/N=C\c1c[nH]c2ccc(OC)cc12
inactive: locus YAL013W, strain DEP1, stronger effect = lower value 1.01 | locus YAL021C, strain ccr4, stronger effect = lower value 0.985 | locus YAL026C, strain drs2, stronger effect = lower value 0.928 | locus YAL030W, strain snc1, stronger effect = lower value 1.01 | locus YBL061C, strain skt5, stronger effect = lower value 1.01 | locus YBR009C, strain hhf1, stronger effect = lower value 0.985 | locus YBR021W, strain FUR4, stronger effect = lower value 0.989 | locus YBR023C, strain chs3, stronger effect = lower value 0.988 | locus YBR171W, strain sec66, stronger effect = lower value 1.03 | locus YBR229C, strain ROT2, stronger effect = lower value 1 | locus YBR231C, strain swc5, stronger effect = lower value 1 | locus YBR279W, strain paf1, stronger effect = lower value 1.01 | locus YCL011C, strain gbp2, stronger effect = lower value 1 | locus YCL016C, strain dcc1, stronger effect = lower value 0.985 | locus YCL029C, strain bik1, stronger effect = lower value 1.03 | locus YCL069W, strain vba3, stronger effect = lower value 1.02 | locus YCR088W, strain abp1, stronger effect = lower value 1.02 | locus YDL005C, strain med2, stronger effect = lower value 1.01 | locus YDL035C, strain GPR1, stronger effect = lower value 0.989 | locus YDL040C, strain nat1, stronger effect = lower value 0.998 | locus YDL074C, strain BRE1, stronger effect = lower value 1.01 | locus YDL101C, strain DUN1, stronger effect = lower value 1.01 | locus YDL134C, strain PPH21, stronger effect = lower value 0.997 | locus YDL185W, strain tfp1, stronger effect = lower value 1.06 | locus YDL192W, strain arf1, stronger effect = lower value 1.03 | locus YDR001C, strain nth1, stronger effect = lower value 1.01 | locus YDR069C, strain doa4, stronger effect = lower value 1.02 | locus YDR101C, strain arx1, stronger effect = lower value 1.02 | locus YDR137W, strain rgp1, stronger effect = lower value 1.07 | locus YDR150W, strain NUM1, stronger effect = lower value 1.02 | locus YDR159W, strain sac3, stronger effect = lower value 0.965 | locus YDR162C, strain NBP2, stronger effect = lower value 0.993 | locus YDR195W, strain ref2 1.01 | locus YDR297W, strain sur2, stronger effect = lower value 1 | locus YDR318W, strain mcm21, stronger effect = lower value 1.02 | locus YDR334W, strain swr1, stronger effect = lower value 1.01 | locus YDR335W, strain msn5, stronger effect = lower value 1.01 | locus YDR388W, stronger effect = lower value 1.03 | locus YDR392W, strain spt3, stronger effect = lower value 0.911 | locus YDR502C, strain sam2, stronger effect = lower value 1 | locus YEL003W, strain gim4, stronger effect = lower value 1.01 | locus YEL037C, strain rad23, stronger effect = lower value 1.01 | locus YEL061C, strain CIN8 (second series), stronger effect = lower value 1.01 | locus YEL061C, strain CIN8, stronger effect = lower value 0.994 | locus YER015W, strain faa2, stronger effect = lower value 0.982 | locus YER016W, strain bim1, stronger effect = lower value 1 | locus YER110C, stronger effect = lower value 1.05 | locus YER111C, strain swi4, stronger effect = lower value 1.02 | locus YER155C, strain BEM2 (second series), stronger effect = lower value 0.968 | locus YER155C, strain BEM2, stronger effect = lower value 1.01 | locus YER167W, strain BCK2, stronger effect = lower value 1.01 | locus YFR010W, strain ubp6, stronger effect = lower value 1.03 | locus YGL078C, strain dbp3, stronger effect = lower value 1.02 | locus YGL086W, strain mad1, stronger effect = lower value 1.01 | locus YGL167C, strain pmr1, stronger effect = lower value 1.01 | locus YGL173C, strain kem1, stronger effect = lower value 1.01 | locus YGL227W, strain vid30, stronger effect = lower value 1.02 | locus YGL240W, strain doc1, stronger effect = lower value 1.01 | locus YGL248W, strain PDE1, stronger effect = lower value 1 | locus YGL253W, strain hxk2, stronger effect = lower value 1.03 | locus YGR078C, strain PAC10, stronger effect = lower value 1.02 | locus YGR135W, strain pre9, stronger effect = lower value 1.02 | locus YGR229C, strain SMI1, stronger effect = lower value 0.997 | locus YGR252W, strain gcn5, stronger effect = lower value 1.01 | locus YHR013C, strain ard1, stronger effect = lower value 1.03 | locus YHR027C, strain rpn1, stronger effect = lower value 1 | locus YHR030C, strain SLT2, stronger effect = lower value 1.01 | locus YHR079C, strain IRE1 (second series), stronger effect = lower value 1.01 | locus YHR094C, strain hxt1, stronger effect = lower value 1.02 | locus YHR129C, strain ARP1, stronger effect = lower value 0.999 | locus YHR142W, strain chs7, stronger effect = lower value 0.993 | locus YHR200W, strain rpn10, stronger effect = lower value 1.04 | locus YIL066C, strain RNR3, stronger effect = lower value 0.996 | locus YIL073C, strain SPO22, stronger effect = lower value 1.02 | locus YIL125W, strain kgd1, stronger effect = lower value 1.01 | locus YIR030C, strain dcg1, stronger effect = lower value 1.02 | locus YJL092W, strain hpr5, stronger effect = lower value 1.01 | locus YJL095W, strain BCK1 (second series), stronger effect = lower value 1.01 | locus YJL095W, strain BCK1, stronger effect = lower value 0.987 | locus YJL115W, strain asf1, stronger effect = lower value 1 | locus YJL129C, strain trk1, stronger effect = lower value 1.02 | locus YJL134W, strain LCB3, stronger effect = lower value 1.01 | locus YJL154C, strain vps35, stronger effect = lower value 1.01 | locus YJL164C, strain tpk1, stronger effect = lower value 0.978 | locus YJL166W, strain qcr8, stronger effect = lower value 1.02 | locus YJL168C, strain set2, stronger effect = lower value 1.02 | locus YJL187C, strain SWE1 (second series), stronger effect = lower value 1 | locus YJL187C, strain SWE1, stronger effect = lower value 1
